Laboratory results reported in PubChem BioAssay AID686979 (National Center for Advancing Translational Sciences (NCATS), 2013).
“And” between values parts separate entries of the source, which are not always exact repeats. Identical values can stand only once. The campaign covered roughly 420,000 compounds. About 50,000 (12%) were called active. Entries that show only a call come without a potency. Inconclusive results (about 26%) are left out. Calls come from the whole dose curve; as a rule, active = well fitted inhibition curve with a large enough effect; inconclusive = small, poorly fitted or top-dose-only effect; inactive = flat fitted curve, though single readings scatter. Many of the other results were omitted from the sample, so actives are more common in it than they were. A structure can be active in one record and inactive in another.

Experiment: qHTS for Inhibitors of human tyrosyl-DNA phosphodiesterase 1 (TDP1): qHTS in cells in presence of CPT; note: nearly all actives have a fitted effect of over 55% in size
Details: chicken DT40 Tdp1-/-;hTDP1 cells + 20 nM CPT, ATP luminescence, 48 h; series mostly up to 46.2 µM
Text: Human tyrosyl-DNA phosphodiesterase 1 (TDP1) is a novel repair gene, and we propose to use it as a new target for anticancer drug development. TDP1 is not an essential protein, but under treatment with topoisomerase I poison (camptothecin: CPT), TDP1 works as a critical factor for cell survival. To directly identify novel TDP1 inhibitors active in a cellular environment, we have knocked-out the Tdp1 gene in chicken DT40 cells (Tdp1-/-) and generated a complemented counterpart cells that contains a stable transfection of the human TDP1 gene (Tdp1-/-;hTDP1 cells). For the primary screen, Tdp1-/-;hTDP1 cells will be exposed to small molecules in the presence or absence of CPT, and their growth kinetics will be evaluated after 48 hours by measuring ATP activity. […] The hit compounds will then be evaluated in the presence or absence of CPT using Tdp1-/- cells. […] In tertiary assays, biochemical gel-based assays will be used to assess whether the hit compounds specifically target TDP1. To this end, we have screened this cell line against the MLSMR in two primary screens. In one screen we add CPT and in the other we screen in the absence of CPT; this AID represents the screen where CPT was present. NIH Chemical Genomics Center [NCGC] NIH Molecular Libraries Probe Centers Network [MLPCN] MLPCN Grant: MH095538 Assay Submitter (PI): Yves Pommier, NCI
DT40-hTDP1 cells with 20 nM Camptothecin (add 20 microL of 1 mM CPT stock in 1 L of cell culture medium) were dispensed at 400 cells/5microL/well in tissue culture treated 1536-well white wall/solid bottom assay plates (Greiner Bio-One North America, NC, U.S.A.) using a Multidrop Combi 8 channel dispenser (Thermo Fisher, Waltham, MA, USA). 23 nL compounds and controls were transferred using the pin tool (Kalypsys, San Diego, CA, USA) to the assay plates. The assay plates were then incubated at 37 masculineC for a minimum 48 hr. Three microL of Cell Titer Glo solution was added to the plates and incubated at RT in dark for 30 min. Luminescence was read using ViewLux (Perkin Elmer) with 1 sec exposure slow speed, high gain and 2x binning.
Potency is the fitted concentration of half-maximal effect.

| SMILES | Potency |
| --- | --- |
| O=C(CCCN=C1NS(=O)(=O)c2ccccc21)OCC(=O)c1ccc(F)c(F)c1 | inactive |
| COc1cccc(N2CC(NS(=O)(=O)c3ccc(Cl)cc3)CC2=O)c1 (stereo not drawn) | inactive |
| COc1ccc(Nc2nnc(C)c3ccccc23)cc1 | inactive |
| Cc1cc(F)ccc1N1CCC(N2CCN(C)C(CCO)C2)CC1 (stereo not drawn) | inactive |
| O=C(COCc1cc(-c2ccc3c(c2)OCO3)on1)N1CCN(c2cccc(Cl)c2)CC1 | inactive and 18.4 µM (active) |
| CC(=O)OC1CCC2(O)CC1(C)CCC1C2CC1(C)C (stereo not drawn) | inactive |
| O=C(COc1ccccc1)Nc1cc2c3c(c1)CC(=O)N3CCC2 | inactive |
| COc1ccc(CCN2C(=O)CC(N3CCC(C(N)=O)CC3)C2=O)cc1OC (stereo not drawn) | 25.9 µM (active) |
| O=C(Nc1ccc(Cl)cc1)C1Cc2c(-c3ccc4c(c3)OCO4)ccnc2O1 (stereo not drawn) | 23.1 µM (active) |
| CCCCc1cc(=O)oc2c(C)c(OCC(=O)N3CCC(C(N)=O)CC3)ccc12 | inactive |
| CCNC(=O)c1ccc(OCC(=O)Nc2ccc(F)cc2)c(OC)c1 | inactive |
| O=C(NC1CCCC1)C(c1ccco1)N(C(=O)c1ccco1)c1ccc(F)cc1 (stereo not drawn) | inactive |
| O=C1N[C@@H](c2ccccc2)COC(=O)[C@H](Cc2ccc(F)cc2)C/C=C\C[C@@H]1CC(=O)N(CCO)Cc1ccccc1 | 23.1 µM (active) |
| Cc1ccccc1NC(=O)CSC1=NCCN1 | inactive |
| Cc1ccc(S(=O)(=O)N[C@@H](Cc2ccccc2)C(=O)N2CCC(C(=O)N[C@H](C(=O)O)C(C)O)CC2)cc1 (stereo partly drawn) | inactive |
| CC(=O)c1ccc(Oc2cc(C)nc(-n3nc(C)cc3C)n2)cc1 | 0.731 µM (active) |
| COc1ccc2c(c1)c(=Cc1ccc(N(C)C)cc1)c1cc(-c3ccccc3)[n+](C)n12 | 0.92 µM (active) |
| C#CCOCCOCCOCCNc1nc(N2CCN(C(=O)[C@H](CCCN=C(N)N)n3cc(C(N)[C@@H](C)CC)nn3)CC2)nc(N2CCN(C(=O)[C@H](CO)n3cc([C@@H](N)C(C)C)nn3)CC2)n1 (stereo partly drawn) | inactive |
| Cc1cccc(C(=O)NCC(=O)OCC(=O)N2CC3(C)CC2CC(C)(C)C3)c1 (stereo not drawn) | inactive |
| Cc1ccc(C(=O)NNC2=Nc3cc([N+](=O)[O-])ccc3OC2)cc1 | inactive |
| CC1(C(=O)NS(=O)(=O)c2cccc(F)c2)CCN1C(=O)Cc1cc(F)ccc1F (stereo not drawn) | inactive |
| Cc1cc(NC(=O)COC(=O)/C=C/c2ccc(C)o2)no1 | inactive |
| CC(C)(C)NC(=O)NC(=O)CN1CCC(Cc2ccccc2)CC1 | inactive |

| SMILES | Potency |
| --- | --- |
| COc1ccc(/C=N/Nc2nc(-c3ccc(C)cc3)c(C#N)c(=O)[nH]2)cc1 | inactive |
| Fc1ccc(CN2CCc3nc(Nc4ccccc4)ncc3C2)cc1F | 11.6 µM (active) |
| CC1CCN(C(=O)COC(=O)c2cc(=O)[nH]c3ccccc23)CC1 | inactive |
| CCC1CCCCN1S(=O)(=O)c1ccc(NC(=O)c2cc(=O)c3ccccc3o2)cc1 (stereo not drawn) | 3.26 µM (active) |
| CNC(=O)C1CC(=O)N(c2ccc(OCC(=O)Nc3ccccc3C)cc2)C1 (stereo not drawn) | inactive |
| CC(Oc1ccccc1[N+](=O)[O-])C(=O)N/N=C/c1ccoc1 (stereo not drawn) | inactive |
| COCCn1c(N)c(N(Cc2ccccc2)C(=O)C2CCCCC2)c(=O)[nH]c1=O | inactive |
| CCOC(=O)c1sc(=S)n2c1[nH]c(=O)c1ccc(C(=O)OC)cc12 | 10.3 µM (active) |
| CC1(C(=O)Nc2cccc3c2CCCC3)CCN1C(=O)CCc1ccc(Cl)cc1Cl (stereo not drawn) | 20.6 µM (active) |
| O=C(COc1ccc(Cl)cc1)NC(=S)Nc1ccccc1N1CCOCC1 | inactive |
| O=C(C1CC(=O)N(C2CCCCC2)C1)N1CCN(c2ccccc2)CC1 (stereo not drawn) | inactive |
| Cc1c(CN2CCC(n3nccc3NC(=O)CCc3ccccc3)CC2)cnn1C | inactive |
| CCC(C)(C)C1CCC(=NNC(=O)c2ccc(Br)o2)CC1 (stereo not drawn) | inactive |
| CC(=O)c1ccc(NC(=O)CSc2nnc(NC(=O)Nc3ccccc3)s2)cc1 | inactive |
| NC(=O)Cn1nc([N+](=O)[O-])nc1Oc1ccc(Br)cc1 | inactive |
| COc1cccc(-c2ccc3c(c2)S(=O)(=O)c2cccc(C(=O)O)c2C3=O)c1OC | inactive |
| Cn1c(=O)nc2n(-c3ccc(Br)cc3)c3cccc(Cl)c3cc-2c1=O | inactive |
| CCN(CCCNC(=O)C1CCN(S(=O)(=O)c2cnc[nH]2)CC1)c1ccccc1 | inactive |
| COc1ccc(N(C)C(=O)CCS(=O)(=O)c2cccc3nsnc23)cc1 | inactive |
| CN(C)CCNC(=O)c1[nH]nc2c1CCc1ccccc1-2 | inactive |
| CCc1ccc(NC(=O)CN2C(=O)CSC2=O)cc1 | inactive |
| COC(=O)c1sccc1NC(=O)CCC1CCCC1 | inactive |
| OC[C@@H]1CN(Cc2ccc(-c3ccccc3)cc2)C[C@H](n2cnc3c(NC4CCCC4)ncnc32)O1 | 1.03 µM (active) |

| SMILES | Potency |
| --- | --- |
| CN1CCN(c2nc3c(c(=O)[nH]c(=O)n3C)n2Cc2cccc3ccccc23)CC1 | inactive |
| Cc1ccc(-c2nn(-c3ccccc3)cc2C(=O)Nc2cccc(S(=O)(=O)N3CCOCC3)c2)cc1 | inactive |
| CCOc1ccc(-c2cc3nc(C4CCN(C(=O)OC(C)(C)C)CC4)c(C(=O)Nc4cccc(CC)c4)cn3n2)cc1 | 23.1 µM (active) |
| CCN(CC)S(=O)(=O)c1ccc(-c2cn3ccc(C)cc3n2)cc1 | inactive |
| Cc1cccc(NS(=O)(=O)c2ccc(C)c(C(=O)NCc3cccnc3)c2)c1 | inactive |
| COc1c(F)c(F)c(-c2csc(N)n2)c(F)c1F | inactive |
| COc1ccc2nc(Nc3nc(-c4cc5ccccc5oc4=O)cs3)sc2c1 | 5.8 µM (active) |
| CCCCN(C(=O)C(CCSC)N1C(=O)c2ccccc2C1=O)c1c(N)n(CCC)c(=O)[nH]c1=O (stereo not drawn) | inactive |
| CCCCN(CC)CCCNC(=O)c1nn(C)c2c1CS(=O)(=O)c1ccccc1-2 | inactive |
| CCc1cc2c(NC(Cc3ccccc3)C(=O)O)ncnc2s1 (stereo not drawn) | inactive |
| Cc1ccc(C(=O)O/N=C(\N)c2ccccn2)cc1Cl | inactive |
| COCC1CCCN(Cc2nc(-c3ccc4c(c3)OCO4)no2)C1 (stereo not drawn) | inactive |
| COc1ccccc1C1=CC(=O)C[C@H](c2ccc(F)cc2)C1 | inactive |
| Cc1cc(C)cc(NC(=O)NC2CCCCCCC2)c1 | inactive |
| Cn1c(CCc2ccccc2)nnc1SCC(N)=O | inactive |
| O=C(O)CC12CC3CC(C1)CC(n1ncc(NCc4ccc(F)cc4)c(Cl)c1=O)(C3)C2 | inactive |
| CCOC(=O)c1ccc(-c2ccc(/C=C(\C#N)C(=O)Nc3ccc(C)cc3)o2)cc1 | 9.2 µM (active) |
| c1ccc(-c2ccc3c(c2)NC(C2Nc4cc(-c5ccccc5)ccc4O2)O3)cc1 (stereo not drawn) | inactive |
| COC(=O)N(NC(=O)C(O)(C(C)C)C(C)C)c1ccccc1 | inactive |
| O=C(NC(=S)Nc1ccc(Br)cc1F)C1CCCCC1 | inactive |
| Cc1ccccc1S(=O)(=O)NC(=O)C1(C)CCN1C(=O)Cc1ccc(Cl)cc1Cl (stereo not drawn) | inactive |
| N#Cc1cccc(CN2CCC(=O)N(CCO)CC2)c1 | inactive |
